These results are taken from paper PMC7862700, “An all-to-all approach to the identification of sequence-specific readers for epigenetic DNA modifications on cytosine”.

Holding throughout (experiment): DAPPL (digital affinity profiling via proximity ligation, sequencing); 10 mM Tris-HCl pH 7.5, 50 mM NaCl, 1 mM DTT, 4% glycerol, room temperature, 30 min; GST-TFs on glutathione beads, 16-mer random dsDNA library, 0.1% formaldehyde crosslink after washing; high values mean tight binding
The target in one assay is T1, FEV (Homo sapiens, UniProt Q99581 1-238).
T1 sequence: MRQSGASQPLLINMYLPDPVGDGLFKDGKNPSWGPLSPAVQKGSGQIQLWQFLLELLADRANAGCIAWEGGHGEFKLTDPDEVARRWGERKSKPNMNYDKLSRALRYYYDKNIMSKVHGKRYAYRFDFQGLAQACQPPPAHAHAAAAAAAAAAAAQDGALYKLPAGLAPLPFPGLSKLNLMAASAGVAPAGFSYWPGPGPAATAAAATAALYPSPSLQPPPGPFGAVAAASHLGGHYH
As to conditions: protein: recombinant; tags: N-terminal GST; dsDNA, one strand shown. In a few lines:
(§1)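 Pools were built from human transcription factors expressed in yeast as GST fusions, captured on glutathione beads and DNA-barcoded, along with a tag-only sample. Incubation with 200 nmole of a 16-mer random double-stranded DNA library lasted 30 min at room temperature in Tris/NaCl/DTT/glycerol buffer, and was followed by washing, 0.1% formaldehyde crosslinking, proximity ligation, PCR amplification and Illumina NextSeq500 sequencing. Binding signal is the quotient of each hexamer's read frequency for a factor and its frequency for the tag-only sample.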

Another assay addresses ETV5 (Homo sapiens, UniProt P41161 1-510). The settings on record: protein: recombinant; tags: N-terminal GST; dsDNA, one strand shown. Put shortly: as §1
For a further assay, the target named is HSF1 (Homo sapiens, UniProt Q00613 1-529). As to conditions: protein: recombinant; tags: N-terminal GST; chain copies: 3; dsDNA, one strand shown. In a few lines:
as §1

The target in a further assay is T2, SPIC (Homo sapiens, UniProt Q8N5J4 1-248).
T2 sequence: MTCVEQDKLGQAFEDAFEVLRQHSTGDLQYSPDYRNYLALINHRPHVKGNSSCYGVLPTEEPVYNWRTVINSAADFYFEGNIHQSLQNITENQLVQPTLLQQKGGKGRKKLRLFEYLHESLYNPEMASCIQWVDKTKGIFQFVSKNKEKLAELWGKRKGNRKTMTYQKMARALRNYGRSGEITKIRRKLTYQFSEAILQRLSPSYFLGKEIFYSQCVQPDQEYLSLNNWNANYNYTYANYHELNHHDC
As to conditions: protein: recombinant; tags: N-terminal GST; dsDNA, one strand shown. Put shortly: as §1

The target in the next assay is ELF4 (Homo sapiens, UniProt Q99607 1-663). The settings on record: protein: recombinant; tags: N-terminal GST; dsDNA, one strand shown. Put shortly: as §1
Another assay deals with T3, ELK4 (Homo sapiens, UniProt P28324-2 1-405).
T3 sequence: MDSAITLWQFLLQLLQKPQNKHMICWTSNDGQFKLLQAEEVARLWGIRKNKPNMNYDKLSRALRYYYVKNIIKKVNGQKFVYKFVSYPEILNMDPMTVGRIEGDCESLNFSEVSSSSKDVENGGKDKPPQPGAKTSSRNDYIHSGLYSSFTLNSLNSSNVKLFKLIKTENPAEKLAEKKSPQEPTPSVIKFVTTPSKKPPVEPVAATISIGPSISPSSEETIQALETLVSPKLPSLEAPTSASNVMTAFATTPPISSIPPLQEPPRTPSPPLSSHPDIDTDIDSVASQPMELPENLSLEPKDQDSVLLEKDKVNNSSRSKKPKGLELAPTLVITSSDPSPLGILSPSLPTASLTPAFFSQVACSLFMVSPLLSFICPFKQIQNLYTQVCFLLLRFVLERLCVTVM
As to conditions: protein: recombinant; tags: N-terminal GST; dsDNA, one strand shown. In a few lines:
as §1

The target of the next assay is T4, ETV2 (Homo sapiens, UniProt O00321 1-342).
T4 sequence: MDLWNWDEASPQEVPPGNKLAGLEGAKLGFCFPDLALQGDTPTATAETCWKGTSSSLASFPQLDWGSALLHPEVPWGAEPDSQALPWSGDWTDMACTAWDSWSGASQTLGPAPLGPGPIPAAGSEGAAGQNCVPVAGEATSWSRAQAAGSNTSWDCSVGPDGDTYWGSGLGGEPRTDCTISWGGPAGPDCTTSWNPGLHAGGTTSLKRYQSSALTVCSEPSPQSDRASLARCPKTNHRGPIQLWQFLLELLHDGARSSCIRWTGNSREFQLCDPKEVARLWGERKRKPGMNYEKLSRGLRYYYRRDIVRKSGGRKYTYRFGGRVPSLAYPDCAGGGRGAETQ
As to conditions: protein: recombinant; tags: N-terminal GST; dsDNA, one strand shown. In a few lines:
as §1

For another assay, the target named is T5, ELF3 (Homo sapiens, UniProt P78545 1-371).
T5 sequence: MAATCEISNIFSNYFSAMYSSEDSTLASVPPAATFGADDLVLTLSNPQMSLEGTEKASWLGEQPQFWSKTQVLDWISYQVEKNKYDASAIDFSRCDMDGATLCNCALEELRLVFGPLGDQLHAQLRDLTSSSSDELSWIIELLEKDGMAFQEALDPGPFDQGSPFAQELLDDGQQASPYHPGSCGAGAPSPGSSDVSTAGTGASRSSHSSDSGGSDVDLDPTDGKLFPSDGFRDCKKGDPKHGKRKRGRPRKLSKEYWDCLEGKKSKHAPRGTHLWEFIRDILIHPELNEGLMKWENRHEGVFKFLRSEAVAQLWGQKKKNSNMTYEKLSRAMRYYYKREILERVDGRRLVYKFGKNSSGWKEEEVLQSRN
As to conditions: protein: recombinant; tags: N-terminal GST; dsDNA, one strand shown. In a few lines:
as §1

The target in the next assay is CRX (Homo sapiens, UniProt O43186 1-299). As to conditions: protein: recombinant; tags: N-terminal GST; dsDNA, one strand shown. In a few lines:
as §1

The next assay has as its target ETV1 (Homo sapiens, UniProt P50549 1-477). As to conditions: protein: recombinant; tags: N-terminal GST; dsDNA, one strand shown. In a few lines:
as §1

The target in a further assay is T6, ERF (Homo sapiens, UniProt P50548 1-548).
T6 sequence: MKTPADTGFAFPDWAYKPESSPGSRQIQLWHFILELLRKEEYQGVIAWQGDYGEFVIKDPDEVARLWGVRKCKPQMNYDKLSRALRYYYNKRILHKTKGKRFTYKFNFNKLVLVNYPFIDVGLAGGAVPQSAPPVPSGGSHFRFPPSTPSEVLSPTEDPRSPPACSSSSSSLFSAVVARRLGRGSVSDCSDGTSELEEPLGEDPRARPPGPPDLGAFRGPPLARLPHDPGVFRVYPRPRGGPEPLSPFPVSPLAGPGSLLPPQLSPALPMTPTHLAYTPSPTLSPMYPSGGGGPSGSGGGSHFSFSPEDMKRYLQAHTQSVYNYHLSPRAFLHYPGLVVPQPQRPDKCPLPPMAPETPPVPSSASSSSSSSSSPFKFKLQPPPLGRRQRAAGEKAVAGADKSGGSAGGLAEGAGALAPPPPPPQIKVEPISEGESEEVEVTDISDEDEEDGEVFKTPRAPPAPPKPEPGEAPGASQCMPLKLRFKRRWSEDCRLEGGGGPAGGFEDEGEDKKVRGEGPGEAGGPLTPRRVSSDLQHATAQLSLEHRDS
The settings on record: protein: recombinant; tags: N-terminal GST; dsDNA, one strand shown. In a few lines:
as §1

The target in another assay is T7, ETV3L (Homo sapiens, UniProt Q6ZN32 1-361).
T7 sequence: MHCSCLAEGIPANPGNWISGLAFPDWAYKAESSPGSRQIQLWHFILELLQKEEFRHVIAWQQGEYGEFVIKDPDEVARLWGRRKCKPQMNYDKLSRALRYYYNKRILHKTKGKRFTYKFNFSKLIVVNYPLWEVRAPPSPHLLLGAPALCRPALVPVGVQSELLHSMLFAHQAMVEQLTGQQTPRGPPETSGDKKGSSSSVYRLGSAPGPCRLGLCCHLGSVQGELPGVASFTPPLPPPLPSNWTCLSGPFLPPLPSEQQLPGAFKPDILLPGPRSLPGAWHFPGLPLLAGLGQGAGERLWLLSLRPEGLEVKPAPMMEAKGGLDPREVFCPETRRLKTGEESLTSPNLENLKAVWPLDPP
As to conditions: protein: recombinant; tags: N-terminal GST; dsDNA, one strand shown. Put shortly:
as §1

For a further assay, the target named is T8, ETS2 (Homo sapiens, UniProt P15036 1-469).
T8 sequence: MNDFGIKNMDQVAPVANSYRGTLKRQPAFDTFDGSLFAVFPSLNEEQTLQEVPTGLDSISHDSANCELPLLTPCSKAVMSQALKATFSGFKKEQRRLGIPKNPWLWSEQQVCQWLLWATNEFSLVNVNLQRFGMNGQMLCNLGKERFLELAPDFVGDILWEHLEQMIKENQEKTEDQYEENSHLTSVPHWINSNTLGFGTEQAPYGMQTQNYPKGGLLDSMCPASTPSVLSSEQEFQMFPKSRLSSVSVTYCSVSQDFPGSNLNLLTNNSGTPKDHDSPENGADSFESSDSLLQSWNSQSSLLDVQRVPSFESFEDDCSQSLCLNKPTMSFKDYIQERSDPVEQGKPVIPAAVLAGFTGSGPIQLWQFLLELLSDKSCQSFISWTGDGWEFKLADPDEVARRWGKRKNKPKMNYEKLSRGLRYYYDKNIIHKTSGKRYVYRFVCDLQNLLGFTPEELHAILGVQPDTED
As to conditions: protein: recombinant; tags: N-terminal GST; dsDNA, one strand shown. In a few lines:
as §1

The target of a further assay is T9, SPDEF (Homo sapiens, UniProt O95238 1-335).
T9 sequence: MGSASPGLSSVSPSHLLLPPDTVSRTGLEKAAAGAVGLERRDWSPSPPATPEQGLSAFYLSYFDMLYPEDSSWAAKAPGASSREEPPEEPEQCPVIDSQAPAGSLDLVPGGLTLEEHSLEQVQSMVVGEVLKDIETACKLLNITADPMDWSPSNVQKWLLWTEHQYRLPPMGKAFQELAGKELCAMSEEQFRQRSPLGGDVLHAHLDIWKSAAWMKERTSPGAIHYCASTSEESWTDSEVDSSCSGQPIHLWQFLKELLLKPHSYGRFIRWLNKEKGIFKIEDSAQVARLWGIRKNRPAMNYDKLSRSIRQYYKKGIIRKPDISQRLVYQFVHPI
As to conditions: protein: recombinant; tags: N-terminal GST; dsDNA, one strand shown. In a few lines: as §1

A further assay has as its target T10, ETV7 (Homo sapiens, UniProt Q9Y603 1-341).
T10 sequence: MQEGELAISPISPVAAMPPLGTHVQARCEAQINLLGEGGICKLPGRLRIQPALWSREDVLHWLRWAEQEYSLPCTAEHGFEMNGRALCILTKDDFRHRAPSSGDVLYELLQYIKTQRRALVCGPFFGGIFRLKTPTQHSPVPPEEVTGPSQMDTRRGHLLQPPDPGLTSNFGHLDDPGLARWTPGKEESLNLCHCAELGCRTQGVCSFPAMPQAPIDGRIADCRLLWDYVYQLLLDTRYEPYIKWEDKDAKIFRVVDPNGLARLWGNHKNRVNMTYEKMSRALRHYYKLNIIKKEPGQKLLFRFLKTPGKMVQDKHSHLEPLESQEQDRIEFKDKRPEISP
The settings on record: protein: recombinant; tags: N-terminal GST; dsDNA, one strand shown. Put shortly:
as §1

In a further assay the target is T11, ELF5 (Homo sapiens, UniProt Q9UKW6-2 1-255).
T11 sequence: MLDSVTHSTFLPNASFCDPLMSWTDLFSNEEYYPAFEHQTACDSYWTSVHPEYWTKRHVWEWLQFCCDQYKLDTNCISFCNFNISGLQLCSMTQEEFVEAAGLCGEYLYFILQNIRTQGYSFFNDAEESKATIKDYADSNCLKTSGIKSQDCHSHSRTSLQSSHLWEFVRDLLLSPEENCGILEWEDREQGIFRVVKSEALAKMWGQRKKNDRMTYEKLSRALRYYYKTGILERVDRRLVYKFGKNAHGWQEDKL
The settings on record: protein: recombinant; tags: N-terminal GST; dsDNA, one strand shown. Put shortly:
as §1

The next assay concerns the target T12, ETV3 (Homo sapiens, UniProt P41162-2 1-143).
T12 sequence: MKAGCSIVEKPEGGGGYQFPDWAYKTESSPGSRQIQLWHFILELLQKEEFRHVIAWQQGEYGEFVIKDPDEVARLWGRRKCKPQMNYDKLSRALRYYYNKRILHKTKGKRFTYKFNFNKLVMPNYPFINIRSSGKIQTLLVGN
As to conditions: protein: recombinant; tags: N-terminal GST; dsDNA, one strand shown. In a few lines: as §1

The next assay has as its target ETV6 (Homo sapiens, UniProt P41212 1-452). The settings on record: protein: recombinant; tags: N-terminal GST; dsDNA, one strand shown. In a few lines: as §1

Sequence of CRX (O43186 whole entry): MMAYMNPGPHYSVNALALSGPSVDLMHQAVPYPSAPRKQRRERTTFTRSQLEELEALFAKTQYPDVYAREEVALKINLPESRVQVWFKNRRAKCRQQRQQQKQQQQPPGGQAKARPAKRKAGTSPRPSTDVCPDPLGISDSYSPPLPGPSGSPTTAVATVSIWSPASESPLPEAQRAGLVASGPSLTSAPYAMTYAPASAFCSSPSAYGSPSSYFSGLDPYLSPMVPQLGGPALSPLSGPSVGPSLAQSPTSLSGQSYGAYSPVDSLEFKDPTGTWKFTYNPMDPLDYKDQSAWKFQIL
Sequence of ETV5 (P41161 whole entry): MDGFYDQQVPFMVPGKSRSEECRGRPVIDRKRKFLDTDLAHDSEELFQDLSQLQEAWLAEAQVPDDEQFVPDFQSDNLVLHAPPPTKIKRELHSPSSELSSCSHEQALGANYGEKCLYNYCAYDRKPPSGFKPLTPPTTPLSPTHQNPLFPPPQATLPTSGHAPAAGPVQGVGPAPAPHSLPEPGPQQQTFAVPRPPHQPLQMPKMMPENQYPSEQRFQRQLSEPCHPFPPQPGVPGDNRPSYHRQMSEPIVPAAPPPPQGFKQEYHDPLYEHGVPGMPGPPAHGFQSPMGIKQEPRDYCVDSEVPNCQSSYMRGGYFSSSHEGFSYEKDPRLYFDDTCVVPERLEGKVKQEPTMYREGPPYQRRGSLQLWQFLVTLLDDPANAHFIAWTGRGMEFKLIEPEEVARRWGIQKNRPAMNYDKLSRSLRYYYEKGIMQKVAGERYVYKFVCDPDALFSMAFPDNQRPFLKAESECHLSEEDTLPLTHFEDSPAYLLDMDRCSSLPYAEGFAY
Sequence of HSF1 (Q00613 whole entry): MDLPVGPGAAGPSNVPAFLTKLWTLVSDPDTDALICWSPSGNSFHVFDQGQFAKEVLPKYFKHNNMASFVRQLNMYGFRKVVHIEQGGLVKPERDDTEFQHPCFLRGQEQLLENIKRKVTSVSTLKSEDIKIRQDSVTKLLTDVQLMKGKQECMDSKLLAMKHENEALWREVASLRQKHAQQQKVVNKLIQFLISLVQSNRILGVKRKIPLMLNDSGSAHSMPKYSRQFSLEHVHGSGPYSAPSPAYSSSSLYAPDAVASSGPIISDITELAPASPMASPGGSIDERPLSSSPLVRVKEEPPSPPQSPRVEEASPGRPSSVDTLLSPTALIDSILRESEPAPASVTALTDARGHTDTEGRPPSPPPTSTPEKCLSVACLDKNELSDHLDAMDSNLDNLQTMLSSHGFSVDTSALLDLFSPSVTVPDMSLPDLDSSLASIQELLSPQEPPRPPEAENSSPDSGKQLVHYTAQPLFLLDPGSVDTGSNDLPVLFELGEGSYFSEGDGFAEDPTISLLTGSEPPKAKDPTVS
Sequence of ETV1 (P50549 whole entry): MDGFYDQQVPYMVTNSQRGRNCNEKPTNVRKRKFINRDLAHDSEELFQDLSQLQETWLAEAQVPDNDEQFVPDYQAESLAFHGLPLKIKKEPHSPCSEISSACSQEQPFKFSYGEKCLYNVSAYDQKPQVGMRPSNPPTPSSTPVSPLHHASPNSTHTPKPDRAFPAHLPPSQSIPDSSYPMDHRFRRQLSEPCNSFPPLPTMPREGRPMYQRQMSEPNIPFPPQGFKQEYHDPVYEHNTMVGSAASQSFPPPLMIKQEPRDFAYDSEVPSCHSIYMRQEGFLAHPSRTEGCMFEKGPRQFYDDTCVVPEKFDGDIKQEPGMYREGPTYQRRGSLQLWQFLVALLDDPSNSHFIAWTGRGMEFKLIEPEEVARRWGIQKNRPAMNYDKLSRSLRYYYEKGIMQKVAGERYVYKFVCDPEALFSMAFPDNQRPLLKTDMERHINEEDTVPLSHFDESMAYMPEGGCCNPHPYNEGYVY
Sequence of ETV6 (P41212 whole entry): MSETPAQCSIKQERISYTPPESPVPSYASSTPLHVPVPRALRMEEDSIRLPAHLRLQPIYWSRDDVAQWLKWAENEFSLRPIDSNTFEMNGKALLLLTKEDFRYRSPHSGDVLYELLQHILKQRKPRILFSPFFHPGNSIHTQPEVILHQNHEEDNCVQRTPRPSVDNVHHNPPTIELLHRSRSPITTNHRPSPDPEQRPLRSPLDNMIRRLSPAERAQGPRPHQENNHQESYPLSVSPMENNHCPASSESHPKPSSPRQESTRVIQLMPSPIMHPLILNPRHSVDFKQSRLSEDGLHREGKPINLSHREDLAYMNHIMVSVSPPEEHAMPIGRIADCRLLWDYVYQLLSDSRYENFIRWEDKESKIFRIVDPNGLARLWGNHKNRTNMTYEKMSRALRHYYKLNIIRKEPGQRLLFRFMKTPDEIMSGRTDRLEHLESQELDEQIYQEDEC
Sequence of ELF4 (Q99607 whole entry): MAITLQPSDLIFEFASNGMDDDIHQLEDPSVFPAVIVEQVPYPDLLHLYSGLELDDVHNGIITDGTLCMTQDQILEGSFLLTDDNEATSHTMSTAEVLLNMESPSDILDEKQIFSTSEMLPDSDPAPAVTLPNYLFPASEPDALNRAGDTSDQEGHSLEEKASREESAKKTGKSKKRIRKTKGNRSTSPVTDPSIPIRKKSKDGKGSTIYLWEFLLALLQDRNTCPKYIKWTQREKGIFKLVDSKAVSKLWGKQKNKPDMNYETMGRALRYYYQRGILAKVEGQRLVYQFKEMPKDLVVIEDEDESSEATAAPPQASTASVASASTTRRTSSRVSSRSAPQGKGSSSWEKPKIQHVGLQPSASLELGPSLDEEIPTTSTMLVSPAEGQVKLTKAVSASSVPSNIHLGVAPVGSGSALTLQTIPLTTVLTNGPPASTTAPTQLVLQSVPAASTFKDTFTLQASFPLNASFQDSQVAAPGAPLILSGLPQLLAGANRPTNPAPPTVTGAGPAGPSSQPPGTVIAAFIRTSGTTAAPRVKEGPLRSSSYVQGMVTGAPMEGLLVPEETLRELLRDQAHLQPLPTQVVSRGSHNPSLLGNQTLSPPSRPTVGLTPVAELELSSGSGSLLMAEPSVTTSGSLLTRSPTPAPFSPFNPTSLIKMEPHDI

As to CTCCCC, the binding signal with FEV was 1.4 fold enrichment (6-mer frequency, TF over GST control); in the assay with ETV5, 1.39 fold enrichment (6-mer frequency, TF over GST control); in the assay with HSF1, 1.14 fold enrichment (6-mer frequency, TF over GST control); with SPIC, 1.28 fold enrichment (6-mer frequency, TF over GST control); with ELF4, 1.42 fold enrichment (6-mer frequency, TF over GST control); in the assay with ELK4 it was 1.38 fold enrichment (6-mer frequency, TF over GST control). The binding signal is 1.63 fold enrichment (6-mer frequency, TF over GST control) with ETV2; 1.25 fold enrichment (6-mer frequency, TF over GST control) with ELF3; 1.19 fold enrichment (6-mer frequency, TF over GST control) with CRX; 1.46 fold enrichment (6-mer frequency, TF over GST control) in the assay with ETV1; 1.51 fold enrichment (6-mer frequency, TF over GST control) with ERF; 1.29 fold enrichment (6-mer frequency, TF over GST control) in the assay with ETV3L. In addition, the binding signal is 1.33 fold enrichment (6-mer frequency, TF over GST control) in the assay with ETS2; 1.28 fold enrichment (6-mer frequency, TF over GST control) in the assay with SPDEF; 1.37 fold enrichment (6-mer frequency, TF over GST control) in the assay with ETV7; 1.33 fold enrichment (6-mer frequency, TF over GST control) in the assay with ELF5; 1.38 fold enrichment (6-mer frequency, TF over GST control) with ETV3; 1.36 fold enrichment (6-mer frequency, TF over GST control) in the assay with ETV6.
